In the supplement of paper PMC9262897, “Low-cost anti-mycobacterial drug discovery using engineered E. coli” (Nature Communications, 2022) one finds growth data, which are given here for 8 compounds.

Where a name gives a salt, the structure may show the parent alone. ± gives the standard deviation of the averaged measurements.

The test system of this test is E. coli TESEC Mtb Alr. The experiment in a line: growth (OD600 after 10 h); higher = more growth (less inhibition). The following applies: compound 0.1 mM. The procedure: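 TESEC Mtb Alr E. coli, or the Alr+ wild-type control, in 384-well plates with Prestwick library compounds at 0.1 mM and 1% DMSO, across arabinose induction levels of 1E3 to 1E7 nM. Growth is read as OD600 after 10 h at 37 °C in triplicate biological replicates.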

[1] abbreviates: arabinose 1000 nM, raw OD600 reference: median of DMSO wells 0.294, cell-free background 0.041.
[2] abbreviates: arabinose 10000 nM, raw OD600 reference: median of DMSO wells 0.264, cell-free background 0.041.
Where [3] appears, read: arabinose 100000 nM, raw OD600 reference: median of DMSO wells 0.201, cell-free background 0.041.
Where [4] appears, read: arabinose 1000000 nM, raw OD600 reference: median of DMSO wells 0.193, cell-free background 0.041.
The mark [5] stands for this setting: arabinose 10000000 nM, raw OD600 reference: median of DMSO wells 0.146, cell-free background 0.041.

As to `CC(=O)O[C@H]1C(=O)[C@@]2(C)[C@H]([C@H](OC(=O)c3ccccc3)[C@]3(O)C[C@H](OC(=O)[C@H](O)[C@@H](NC(=O)c4ccccc4)c4ccccc4)C(C)=C1C3(C)C)[C@]1(OC(C)=O)CO[C@@H]1C[C@@H]2O` [Paclitaxel], the growth was found to be 0.285 ± 0.019 under setting [1]; 0.255 ± 0.024 under setting [2]; 0.222 ± 0.019 under setting [3]; 0.2 ± 0.015 under setting [4]; 0.179 ± 0.018 under setting [5].
The matching figures for `COc1cc2nc(N(C)CCCNC(=O)C3CCCO3)nc(N)c2cc1OC` (stereo not given) [Alfuzosin hydrochloride]: 0.286 ± 0.005, 0.252 ± 0.0042, 0.192 ± 0.027, 0.142 ± 0.008 and 0.155 ± 0.011.
As to `Cc1oncc1C(=O)Nc1ccc(C(F)(F)F)cc1` [Leflunomide], the growth is, setting by setting: under setting [1], 0.149 ± 0.0026; under setting [2], 0.1904 ± 0.0019; under setting [3], 0.138 ± 0.0062; under setting [4], 0.106 ± 0.0035; under setting [5], 0.096 ± 0.00046.
For `CCC(C)n1ncn(-c2ccc(N3CCN(c4ccc(OCC5COC(Cn6cncn6)(c6ccc(Cl)cc6Cl)O5)cc4)CC3)cc2)c1=O` (stereo not given) [Itraconazole] the same measures were 0.321 ± 0.01, 0.258 ± 0.0035, 0.251 ± 0.012, 0.171 ± 0.017 and 0.148 ± 0.005.
The matching figures for `CCOCCn1c(N2CCCN(C)CC2)nc2ccccc21` [Emedastine]: 0.288 ± 0.0092, 0.25 ± 0.0071, 0.211 ± 0.052, 0.164 ± 0.0048 and 0.135 ± 0.004.
Regarding `C[C@H](O)C(=O)Nc1c(I)c(C(=O)NC(CO)CO)c(I)c(C(=O)NC(CO)CO)c1I` [Iopamidol], the growth by setting is: under setting [1], 0.323 ± 0.014; under setting [2], 0.287 ± 0.012; under setting [3], 0.217 ± 0.0049; under setting [4], 0.195 ± 0.0084; under setting [5], 0.166 ± 0.0031.
For `CC[N+](CC)(CC(=O)Nc1c(C)cccc1C)Cc1ccccc1` [Denatonium benzoate] the same measures were 0.27 ± 0.0093, 0.254 ± 0.006, 0.182 ± 0.034, 0.173 ± 0.014 and 0.132 ± 0.0092.
Take `CCC(=O)[C@@]1(C)[C@H](C)C[C@H]2[C@@H]3CCC4=CC(=O)C=C[C@]4(C)[C@H]3[C@@H](O)C[C@@]21C` [Rimexolone]: the growth worked out at 0.275 ± 0.019 under setting [1]; 0.248 ± 0.0084 under setting [2]; 0.139 ± 0.005 under setting [3]; 0.148 ± 0.0067 under setting [4]; 0.132 ± 0.0029 under setting [5].
